S2 tox: viability counter-screen for ATXN expression inhibitors. S2 cells (HEK-293 line with an ATXN2-luciferase reporter) viability, CellTiter-Fluor protease fluorescence, 24 h. Potency, µM (doses to about 56.7 µM), usual class: cytotoxic. hit rate 0.49% among 400,000. AID 651635; further: nearly all actives have a fitted effect of over 40% in size
HepG2 tox: counter-screen for TGF-b inhibitors: cytotoxicity in HepG2 cells; hit rate 0.76% among 410,000; HepG2 CAGA-GFP viability, ATP luminescence, 18 h; Potency, µM (titrated, usually from 46.1 µM), without a hit: at the highest dose activity change, negative = cytotoxicity, usual class: cytotoxic; AID 588856
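CellTiter-Glo luminescence gave cytotoxicity after 18 hours at 37 degrees C. The cells were HepG2 CAGA-GFP in 1% FBS DMEM, stimulated with 500 pg/mL TGF-beta after compound addition. %Activity was normalised to no-cell wells (complete cell-killing) and DMSO (no toxicity), and curves were fitted and classified.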
Apoferritin bind: binds horse apoferritin like a general anesthetic. P02791. apoferritin/1-aminoanthracene competitive binding, fluorescence. Potency, µM (highest dose often 77.5 µM), without a hit: top-dose activity change, negative = displacement, usual class: inhibitors. hit rate 0.074% among 350,000; further: on the % scale 0 is the no-effect control and ±100 the full control effect; nearly all actives have a fitted effect of over 20% in size
Target sequence (P02791 2-175 limits assumed): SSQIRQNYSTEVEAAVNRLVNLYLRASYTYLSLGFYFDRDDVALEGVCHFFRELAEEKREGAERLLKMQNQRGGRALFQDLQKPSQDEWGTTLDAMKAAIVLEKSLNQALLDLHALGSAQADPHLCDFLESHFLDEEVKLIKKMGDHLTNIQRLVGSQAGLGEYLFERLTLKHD
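Horse-spleen apoferritin (10 uM) was mixed with 50% saturated 1-aminoanthracene in PBS, exposed to compounds for 10 min at room temperature, and read for fluorescence (ex 380 nm, em 535 nm). Competitive displacement was fitted with a four-parameter Hill equation.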
TGFb inhibitor: blocks TGF-b signaling; HepG2 CAGA-GFP TGF-b/SMAD3 reporter, GFP fluorescence, 18 h; TGF-beta stimulated, 500 pg/mL final; hit rate 1.2% among 410,000; AID 588855; Potency, µM (titrated, usually from 46.1 µM), inactives show at the top dose activity, negative = inhibition, most hits filed as inhibitors; further: on the % scale 0 is the no-effect control and ±100 the full control effect; nearly all actives have a fitted effect of over 65% in size
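Inhibition of TGF-beta-driven CAGA-GFP reporter expression in HEPG2 cells is measured by cellular GFP fluorescence after 18 h stimulation with 500 pg/mL recombinant TGF-beta in 1% FBS medium at 37 degrees C.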
ATXN2 expr inh: ATXN2 expression inhibition; Potency, µM (series often up to 57 µM), for inactives: at the highest dose activity change, negative = inhibition, usual class: inhibitors; HEK-293 ATXN2-luciferase reporter, luminescence, 24 h; hit rate 0.72% among 360,000; further: on the % scale 0 is the no-effect control and ±100 the full control effect; nearly all actives have a fitted effect of over 55% in size
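qHTS (up to 57 uM final) was run with 24 h compound exposure of reporter cells at 37 °C. Each well was multiplexed: SteadyGlo luminescence measured ATXN2-luciferase expression after a fluorogenic Gly-Phe-AFC viability readout (25 uM final).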
An asterisk follows results filed as active; i = inactive; ? = inconclusive; nt = no result shown; [ ] = another dose, or the depositor's remark. The list is not random: actives were taken first. Their share in the collection is about 2.4%. The call rests on the fitted dose curve; in most records, active means well fitted curve in the direction sought with a large enough effect; inconclusive means small, poorly fitted or top-dose-only effect, or another doubt; inactive means no such curve, though single readings can be large; an effect the other way counts as inactive or inconclusive. Potency means the concentration at half of the fitted maximal effect.

SMILES | S2 tox | HepG2 tox | Apoferritin bind | TGFb inhibitor | ATXN2 expr inh
O=C(/C=C/c1cccs1)c1cc(Br)ccc1OC(=O)N1CCOCC1 | i | 11µM* | -16% | -4% | ?
CNC[C@@H](CC1CCCCC1)NC[C@H](CC(C)C)NCCc1cccc(C(F)(F)F)c1 | nt | 10µM* | -24% | ? | 14µM*
COc1ccc(NC(=O)C2Cc3c(-c4ccc5c(c4)OCO5)ccnc3O2)cc1OC (stereo not drawn) | 2.5µM* | -38% | nt | -6% | ?
Oc1ccc(-c2c(-c3ccsc3)sc3ccccc23)cc1 | ? | -43% | 2% | 11µM* | ?
Cc1ccccc1CN1Cc2cccc3c2[C@H](C=CC3)CC1=O | nt | -4% | nt | ? | nt
COc1ccccc1OCC(=O)OC/C(O)=C(\C#N)c1nc2ccccc2[nH]1 | 3.2µM* | 2% | -1% | -11% | nt
CNC(=S)/N=C/NOCc1ccc(Cl)cc1Cl | ? | -13% | ? | 14µM* | -22%[11.3 µM]
Cc1cnc(-n2ncc(C(=O)NCCc3ccncc3)c2-c2cccs2)nc1-c1ccc(F)cc1 | i | nt | nt | nt | nt
O=C(c1cccs1)N(Cc1cccnc1)c1nc2c(Cl)cccc2s1 | nt | -42% | ? | 18µM* | nt
C[C@@H]1CC=CC=CC=CC=C[C@@H](O[C@@H]2O[C@H](C)[C@@H](O)[C@H](N)[C@H]2O)C[C@@H]2O[C@](O)(C[C@@H](O)C[C@@H]3O[C@@H]3C=CC(=O)O1)C[C@H](O)[C@@H]2C(=O)O | nt | nt | nt | nt | 13%
Cc1cc(NCCCCCCCNc2cc(C)nc3cc([N+](=O)[O-])ccc23)c2ccc([N+](=O)[O-])cc2n1 | 21µM* | -117% | nt | 8.9µM* | ?
CC(C)N1CCC2(CC1)N=C(c1ccc3c(c1)OCO3)CC(c1cc(Cl)ccc1O)N2 (stereo not drawn) | ? | 11µM* | -9% | ? | ?
Cc1ccc(C(C[N+](=O)[O-])c2c(-c3ccccc3O)[nH][nH]c2=O)cc1 (stereo not drawn) | ? | 7.9µM* | -5% | ? | 56%
Cc1ccc(N/C(N)=N/c2nc3c(c(=O)[nH]2)CCCC3)c(C)c1 | i | -17% | -6% | 7% | -8%
COc1ccc(Oc2ccc(/C=C/C(=O)c3ccc(O)cc3)cc2[N+](=O)[O-])cc1 | nt | -98% | -10% | 16µM* | 22µM*
COC(=O)C1CCCCN1Cc1nc(N(C)C)c2ccccc2n1 (stereo not drawn) | i | nt | nt | nt | nt
Cc1ccc2c(c1)C(=O)C(=O)N2CCCOc1ccccc1 | i | -38% | -22% | 18µM* | 35%
CC(=O)Oc1ccccc1C(=O)Nc1ccccc1 | i | -15% | nt | 0% | 15%
Cc1ccc(-c2nc(N=Nc3ccc(O)cc3)n[nH]2)cc1 | ? | -40% | -14% | ? | 0%
CNc1nc2cc([N+](=O)[O-])c([N+](=O)[O-])cc2nc1NC | i | -3% | -13% | 7.1µM* | ?
Cc1nnc(N2CCCC(C(=O)NCc3ccccc3)C2)c2nn(-c3ccccc3)c(C)c12 (stereo not drawn) | ? | 2% | -16% | -2% | 6%
Oc1ccc(Br)cc1CNc1cnc2ccccc2c1 | i | 13µM* | -11% | ? | nt
CCOC(=O)c1[nH]c(C)c(CCC(=O)Nc2ccc(C)cc2Cl)c1C | i | 11% | 3% | 1% | -11%
Cc1cc(C(=O)COC(=O)c2ccccc2O)c(C)n1CC1CCCO1 (stereo not drawn) | i | -3% | nt | -7% | 0.35µM*
Cc1cc([N+](=O)[O-])ccc1NCc1ccccc1 | i | -15% | 11µM* | -31% | 5%
SMILES | S2 tox | HepG2 tox | Apoferritin bind | TGFb inhibitor | ATXN2 expr inh
COc1ccc(CCNC(=O)c2cnn(-c3nccc(-c4cccs4)n3)c2C)cc1OC | i | nt | nt | nt | nt
CCN(CC)c1ccc(/C=C/c2cccc[n+]2C)c(OC)c1 | 8.9µM* | -16% | -15% | 26% | 3.2µM*
CCCCCOc1ccc(NC(=O)CSc2cccc3cccnc23)cc1 | i | 20µM* | -20% | ? | -38%
O=C(COC(=O)/C(=C/c1cccs1)c1cccs1)NC(c1ccccc1)c1ccccc1 | i | -31% | 2% | 13µM* | 17%
CCN(CC)C(=O)N1CCN(/[N+]([O-])=N/Oc2ccc([N+](=O)[O-])cc2[N+](=O)[O-])CC1 | nt | -34% | nt | ? | nt
O=P(O)(O)C(O)(Cc1cnc2ccccn12)P(=O)(O)O | i | nt | nt | nt | nt
O=C(Cc1ccc(-c2ccc(OCCN3CCOCC3)cc2)cn1)NCc1ccccc1 | nt | nt | nt | nt | -27%
COc1ccc([N+](=O)[O-])c(S(=O)(=O)c2ccc(Cl)cc2)n1 | nt | 0.63µM* | -9% | 1.8µM* | ?
CCOC(=O)N1CCN(Cc2nc3cc(NC(=O)CC)ccc3n2C(C)C)CC1 | nt | -23% | -3% | 8.9µM* | nt
Cc1cc(C)c(Cn2cnc(-c3ccc([N+](=O)[O-])cc3)c2)c(C)c1 | i | -32% | -18% | ? | -25%
C=CCSc1n[nH]c(-c2ccc(OCCCC)cc2)n1 | 28µM* | -59% | 10% | ? | ?
Cc1ccc2nc(SCC(=O)NCC3Cc4cccc(-c5nc(C)cnc5C)c4O3)[nH]c2c1 (stereo not drawn) | i | nt | nt | nt | nt
COc1ccc(N=c2nc(-c3ccc(C)cc3)n(-c3ccccc3)s2)cc1 | nt | -62% | nt | 3.2µM* | nt
CC(=O)N1CCc2c(sc(NC(=O)Cc3ccc(F)cc3)c2C#N)C1 | i | -18% | 23% | 4% | nt
COCc1cc(=O)[nH]c(SCCS(=O)(=O)c2ccc(C)cc2)n1 | i | 19% | 7% | 13% | -18%
C=CCOC(=O)C1=C(C)NC(SCC(N)=O)=C(C#N)C1c1ccc(C)cc1 (stereo not drawn) | i | -17% | 4% | ? | -5%
CCOc1ccc(NC(=S)N2CCC(C(O)(c3ccccc3)c3ccccc3)CC2)cc1 | i | -20% | -8% | ? | 3%
CCc1cccc(NC(=O)c2cc3c(=O)[nH]c4ccccc4c3n2C)c1 | i | -46% | -9% | -10% | -11%
COc1ccc(C(=O)/C=C2/C(=O)Nc3ccccc32)cc1 | ? | 14µM* | 2% | ? | ?
